Screening results from PubChem BioAssay.
An excerpt weighted towards active compounds, which were near 3.4% of everything screened.
GPR151 activ: activators of human GPR151, primary screen, cell-based, PathHunter beta-arrestin, luminescence. AID 1508602, 2020. activation, % at 11.2 µM. 650,000 compounds, 1% hits. G-protein coupled receptor 151 (Homo sapiens), Q8TDV0. PathHunter beta-arrestin GPR151 cells; in the data active = activation above about 4.9%;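 note: 0% = median of compound wells and 100% = cells with positive control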
Target sequence (Q8TDV0 whole entry, looked up): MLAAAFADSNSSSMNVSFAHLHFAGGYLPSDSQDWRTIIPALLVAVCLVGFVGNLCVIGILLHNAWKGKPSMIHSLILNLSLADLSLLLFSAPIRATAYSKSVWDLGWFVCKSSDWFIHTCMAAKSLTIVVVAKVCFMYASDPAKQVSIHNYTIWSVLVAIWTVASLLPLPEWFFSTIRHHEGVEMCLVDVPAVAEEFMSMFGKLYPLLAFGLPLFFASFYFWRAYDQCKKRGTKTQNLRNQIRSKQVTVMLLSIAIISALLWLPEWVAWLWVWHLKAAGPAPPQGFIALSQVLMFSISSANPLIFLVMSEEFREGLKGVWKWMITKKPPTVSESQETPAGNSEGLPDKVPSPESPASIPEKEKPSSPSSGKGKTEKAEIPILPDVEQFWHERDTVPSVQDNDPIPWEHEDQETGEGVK
MITF inh: MITF inhibitors, primary screen, biochemical, AlphaScreen, human. Microphthalmia-associated transcription factor (Homo sapiens), O75030. AlphaScreen MITF homodimerization, bead proximity signal. 650,000 compounds, 0.91% hits. inhibition, % at 2.6 µM; in the data active = inhibition above about 50%;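 note: 0% = vehicle wells with protein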
FBW7 activator: FBW7 E3 ligase activators, primary screen, biochemical, AlphaScreen, human; F-box/WD repeat-containing protein 7 (Homo sapiens), Q969H0; normalized activity (activation), % at 26.1 µM; AlphaScreen FBW7–phospho-cyclin E peptide binding, activator screen; 650,000 compounds, 0.13% hits; in the data active = normalized activity above about 1.9%;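 note: purified mutant Fbw7 with reduced substrate affinity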
TEAD-YAP inh: TEAD-YAP interaction inhibition, primary screen, TEAD-YAP interaction inhibitor project, luminescence, HEK-TIYL cells. 640,000 compounds, 1.4% hits. AID 1259422, 2018. inhibition, % at 9.12 µM. TEAD-Gal4/YAP UAS-luciferase luminescence; in the data active = inhibition above about 32%;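 note: 0% = median of test compound wells and 100% = reference inhibitor wells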
MITF inh conf: MITF inhibitors, retest of hits, confirmation, biochemical, AlphaScreen, triplicate | shares compounds with MITF inh | AlphaScreen MITF homodimerization, biotin/His-MITF beads | inhibition, % at 2.6 µM | 4,700 compounds, 16% hits | AID 1259372, 2018;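 active = inhibition above a cutoff derived from the DMSO control wells, cut at about 28% in these data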;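 note: 0% = MITF dimer wells with DMSO only; inhibitors lower the bead chemiluminescence by keeping MITF from dimerizing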
AS interf ctr: AlphaScreen optical interference compounds, counter-screen for MITF inhibitor project, biochemical, triplicate | LysRS AlphaScreen counterscreen, signal interference | AID 1259376, 2018 | 4,700 compounds, 7.6% hits | shares compounds with MITF inh | inhibition, % at 2.6 µM;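 active = inhibition above a cutoff derived from the DMSO control wells, cut at about 30% in these data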
An asterisk follows results filed as active; x = not tested or not shown.

SMILES | GPR151 activ | MITF inh | FBW7 activator | TEAD-YAP inh | MITF inh conf | AS interf ctr
CCc1c(C)nc(NC2CCN(C(=O)C3(c4ccc(OC)cc4)CC3)CC2)[nH]c1=O | 0 | -3 | 0 | 6 | x | x
Clc1cccc(CN2CCN(CC3CC=CCC3)CC2)c1 (stereo not drawn) | 1 | 32 | 0 | -7 | x | x
CC(C)(C)c1ccccc1OCCCN1CCNCC1 | -1 | 60* | 0 | -15 | 3 | 4
Cc1ccc(OCCN2CCOCC2)c(Br)c1 | 2 | 64* | 0 | -13 | -4 | -1
C#CCOc1ccc(/C=C2/NC(=O)NC2=O)cc1Br | 0 | 14 | 0 | -11 | x | x
Cc1ccc(C(=O)N/C(=C\c2ccc(F)cc2)C(=O)NCCCn2ccnc2)cc1 | -1 | -1 | 0 | -1 | x | x
COCCCN1C(=O)c2ccc(C(=O)Oc3ccc([N+](=O)[O-])cc3)cc2C1=O | 0 | 10 | 0 | 12 | x | x
C=CCNC(=O)CN1CCN(Cc2nc(-c3ccccc3)cs2)CC1 | -3 | 70* | 0 | -19 | -18 | 2
COc1cccc(COCC(O)CN2CC3(C)CC2CC(C)(C)C3)c1 (stereo not drawn) | -1 | 68* | 0 | 2 | 11 | 10
COC(=O)c1cc(C(=O)OC)cc(N2C(=O)c3ccc(C(=O)O)cc3C2=O)c1 | 2 | 12 | 0 | 4 | x | x
Cc1cn(C2C=CC(O)C(CO)O2)c(=O)[nH]c1=O (stereo not drawn) | 2 | -2 | 0 | 1 | x | x
CC1CCCC(N2CCN(Cc3ccco3)CC2)C1 (stereo not drawn) | 0 | 74* | 0 | -6 | -1 | 1
C=CCc1cccc(Cl)c1OCCCNCCN1CCOCC1 | 0 | 56* | 0 | 9 | 5 | 20
COc1ccccc1C(=O)NC(=O)CSc1cccc[n+]1[O-] | -1 | -12 | 0 | 4 | x | x
CN(C)C(CNCC(=O)NC1CCCc2ccccc21)c1ccccc1 (stereo not drawn) | 0 | 76* | 0 | 6 | 22 | 56*
CC(C)CNC(=O)Cc1csc(NC(=O)C(C)(C)C)n1 | 1 | -2 | 0 | -6 | x | x
CCN1CCN(CCOCCOc2ccccc2)CC1 | -1 | 54* | 0 | 12 | 4 | 11
O=C(NCCOc1cccc(Cl)c1Cl)C(Cc1ccc(O)cc1)c1ccccc1 (stereo not drawn) | 2 | 6 | 0 | -11 | x | x
Cc1ccc(S(=O)(=O)C(CNC(=O)C(C)C)c2cccs2)cc1 (stereo not drawn) | -1 | -8 | 0 | 1 | x | x
C/C(=N\Nc1nc2ccccc2[nH]1)c1ccccn1 | -5 | 105* | -1 | 74* | 110* | 99*
Fc1ccc(OCCN2CCNCC2)cc1 | 2 | 60* | 0 | 10 | -11 | -4
CCOC(=O)c1nc(Nc2cccc(C(=O)OC)c2)c2ccccc2n1 | -1 | 17 | 0 | 2 | x | x
O=C(c1ccccc1F)N1CCN(S(=O)(=O)c2ccc(F)cc2)CC1 | 0 | 63* | 0 | 4 | 0 | 12
COc1ccc(OC)c(CN2CCN(S(C)(=O)=O)CC2)c1 | -1 | 60* | 0 | 12 | 11 | 11
C1=CC2CC1CC2CN1CCN(C2CCC(c3ccccc3)CC2)CC1 (stereo not drawn) | 0 | 63* | 0 | 4 | -16 | 4
SMILES | GPR151 activ | MITF inh | FBW7 activator | TEAD-YAP inh | MITF inh conf | AS interf ctr
COc1ccc(/C=N/Nc2ccc(S(=O)(=O)O)cc2)cc1 | -1 | -2 | -1 | 3 | x | x
CCCCOc1ccc(NC(=O)C2CCCCC2C(=O)O)cc1 (stereo not drawn) | 0 | 8 | 0 | 4 | x | x
COc1cc(CN2CCN(Cc3cc(OC)c4c(c3)OCO4)CC2)cc2c1OCO2 | 1 | 54* | 0 | -4 | 15 | 24
COc1ccccc1C(=O)N1CCN(C(=O)c2cccnc2)CC1 | 2 | 0 | 0 | 1 | x | x
Cc1ccccc1OCC(O)CN1CCN(CC(O)COc2ccccc2C)C(C)C1 (stereo not drawn) | -1 | 55* | 0 | 3 | -6 | -5
O=C(NCC1CCCO1)c1cc(-c2ccncc2)nn1-c1ccccc1C(F)(F)F (stereo not drawn) | -1 | 15 | 0 | -2 | x | x
COCCN=c1scc(-c2ccco2)n1/N=C/c1c[nH]c2ccccc12 | 1 | 18 | 0 | -16 | x | x
O=S(=O)(NCc1ccco1)c1ccc(Cc2ccc(S(=O)(=O)NCc3ccco3)cc2)cc1 | -1 | -4 | 0 | 21 | x | x
COc1ccc(C(CNCC(=O)Nc2ccccc2-c2ccccc2)N2CCOCC2)cc1 (stereo not drawn) | -1 | 83* | 0 | 5 | -15 | -1
